Source: PubChem (several laboratories)
Sampled rows, rich in hits. Any-hit rate of the full collection: about 3.5%.
M1 antag – human CHRM1 antagonism | P11229 | CHO-K1 hM1, Fluo-8 calcium fluorescence, ACh EC80 antagonist | inhibition, % at 3 µM | 360,000 tested, 1.3% active | AID 588852;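 active = percent inhibition above its own plate's cutoff, namely the mean of that plate's compound wells plus 3 SD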;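 also: peak over basal fluorescence ratio during 140 s after agonist addition; 0% = ACh EC80 plus DMSO and 100% = DMSO alone without agonist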
M1 ag – human M1 muscarinic receptor agonism; P11229; CHO-K1 hM1, Fluo-8 calcium fluorescence, agonist mode; 0% DMSO, 100% acetylcholine EC100; activation, % at 3 µM; 360,000 tested, 0.33% active; AID 588814;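 active = activation above the run's mean compound activation plus 3 SD, cut at about 16% in these data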;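 also: peak over basal fluorescence ratio within a 140 s kinetic read after compound addition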
M1 PAM – human CHRM1 positive allosteric modulation; CHO-K1 hM1, Fluo-8 calcium fluorescence, ACh EC20; 0% = ACh EC20, 100% = maximal ACh; activation, % at 3 µM; 360,000 tested, 0.088% active; AID 588819; in the data active = activation above about 19%, passing the limit was not always enough
Myeloid diff 2 – compounds promoting myeloid differentiation | 360,000 tested, 1% active | calls only at 10 µM | ER-HoxA9 myeloid progenitors, lysozyme-GFP differentiation, flow cytometry;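 active = normalized GFP-positive differentiation at or above the plate's own cutoff, the solvent-only control mean plus 3 SD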;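 also: cells exposed to compound for four days before flow analysis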
SKN-1 inh – inhibitors of C. elegans SKN-1 | 360,000 tested, 0.49% active | C. elegans VP596 Pgst-4::GFP/RFP ratio, acrylamide-induced, 24 h | inhibition, % at 21.8 µM;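 active = interference check ratio from 0.5 to 1.5 plus GFP to RFP signal ratio inhibition reaching or exceeding a fixed threshold, cut at about 30% in these data, passing the limit was not always enough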
ATG4B inhibitor – inhibitors of human ATG4B cysteine protease; Q9Y4P1; 340,000 tested, 0.51% active; ATG4B cleavage of LC3-PLA2, NBD-HPC fluorescence, 1 h; inhibition, % at 8.33 µM; AID 504462; in the data active = inhibition above about 40%
Target sequence (Q9Y4P1 whole entry, looked up): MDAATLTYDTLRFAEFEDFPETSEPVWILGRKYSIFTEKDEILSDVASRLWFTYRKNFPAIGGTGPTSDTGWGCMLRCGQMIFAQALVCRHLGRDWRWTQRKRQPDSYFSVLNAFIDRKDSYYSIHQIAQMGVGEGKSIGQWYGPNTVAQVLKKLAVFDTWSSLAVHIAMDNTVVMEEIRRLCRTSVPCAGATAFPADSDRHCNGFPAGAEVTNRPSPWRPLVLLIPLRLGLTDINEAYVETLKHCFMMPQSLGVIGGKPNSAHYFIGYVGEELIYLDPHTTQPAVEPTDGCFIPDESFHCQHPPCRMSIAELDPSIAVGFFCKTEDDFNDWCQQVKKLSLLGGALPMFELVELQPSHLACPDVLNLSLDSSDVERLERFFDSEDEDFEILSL
An asterisk follows results filed as active; i = inactive; ? = inconclusive; nt = not tested or not shown; + = active, no number.

SMILES | M1 antag | M1 ag | M1 PAM | Myeloid diff 2 | SKN-1 inh | ATG4B inhibitor
Cc1nc(N)nc(N)c1Oc1ccc(Cl)cc1 | -17.8 | 14.6 | 4.1 | + | -4.7 | -6.3
O=C(NCCN1C(=O)S/C(=C\c2ccc(Cl)cc2)C1=O)c1ccc(F)c(S(=O)(=O)N2CCOCC2)c1 | -3.1 | -5.5 | 1.9 | i | 8.6 | -4.2
O=C(Cc1ccc([N+](=O)[O-])cc1)OCc1ccc([N+](=O)[O-])cc1 | -9.6 | -7.9 | 7.5 | i | -0.9 | 3.1
OC(CNC1Cc2ccccc2C1)c1ccccc1 (stereo not drawn) | -2.9 | 16.1* | 2.7 | i | 0.7 | 2.0
O=S(=O)(Nc1cccc(C(F)(F)F)c1)c1cnc[nH]1 | -11.1 | 4.9 | 3.6 | i | -2.0 | -2.4
Cc1ccc(NC(=O)C2CC3CCC2C3)c(Br)c1 (stereo not drawn) | -14.5 | -5.1 | 7.2 | i | 7.7 | 6.7
CCCCOCCCNC(=O)C[C@@H]1C[C@@]2(C(=O)OC)CCCCC=C2N(Cc2ccco2)C1=O | nt | nt | nt | i | -1.0 | nt
Fc1ccc(CSc2ccc(-c3ccco3)nn2)cc1 | -5.2 | -3.2 | 1.1 | i | 21.6 | 12.9
CCOC(=O)CSc1nc2ccccc2c(=O)n1CCN1CCOCC1 | -3.8 | -4.4 | 5.7 | i | 36.2* | -6.2
N#Cc1cc(C(=O)c2ccccc2O)cn(-c2nccs2)c1=O | 30.8 | 45.4* | -23.6 | i | -2.2 | 2.2
CN(CCOc1ccc(Cl)cc1)Cc1cccc(S(=O)(=O)N(C)C)c1 | 16.3 | 31.8* | -7.0 | i | -3.3 | -2.9
O=C(c1ccc2c(c1)OCO2)N1CCC(Cc2ccccc2)CC1 | -7.3 | -0.6 | 6.3 | i | -16.3 | 0.3
Nc1nc(N)c(Cc2ccc(Cl)cc2Cl)c(N)n1 | 5.2 | -8.7 | -3.0 | + | -2.8 | -9.0
COCCN1C(=O)CC(NNC(=O)c2ccc(S(=O)(=O)N3CCCC3)cc2)C1=O (stereo not drawn) | -9.5 | -5.5 | 6.8 | i | 100.6* | -6.6
Cc1cc(OCc2cc(C(=O)N3CCC(Oc4cccnc4)CC3)no2)cc(C)c1Cl | 30.8* | -0.9 | -8.6 | i | 0.5 | -0.5
C/C=C(\C)C(=O)NCCN1C2=NC[C@H](C)N2C[C@@H]1Cc1ccc(OC)cc1 | 5.0 | -13.6 | -9.0 | i | 5.3 | -2.0
Cc1ccc(C)c(NC(=O)COc2coc(CN3CCc4ccccc43)cc2=O)c1 | -6.1 | -2.7 | 2.6 | i | 4.5 | 6.6
CCc1ccc(-c2nc(SCC(=O)c3c(N)n(C4CC4)c(=O)[nH]c3=O)n[nH]2)cc1 | 2.7 | -1.6 | -1.0 | i | 0.8 | -5.4
Cc1cc(C)c(S(=O)(=O)Nc2ccc[nH]c2=O)c(C)c1 | -26.9 | 0.7 | 9.8 | i | 18.9 | -3.0
Nc1c(C(=O)NCCN2CCOCC2)c2nc3ccccc3nc2n1-c1cccc(F)c1 | 6.0 | -3.7 | 0.1 | nt | 12.7 | -2.6
COc1ccc(CNC(=O)c2sc(=O)n(Cc3ccccc3C)c2C)cc1 | 6.7 | 33.9* | -6.5 | i | 1.4 | nt
O=C(CCc1nc2ccccc2c(=O)[nH]1)Nc1nnc(SCc2ccc(Cl)cc2)s1 | 1.8 | -2.8 | -1.5 | i | 14.6 | -7.5
CCN(CC)c1ccc(C(=O)NNC(=O)CCNC(=O)c2ccccc2)cc1 | -10.6 | -2.5 | 11.9 | i | 11.2 | -4.2
CCCCCOc1ccc(Br)cc1/C(C)=N/NC1=NCCN1 | 5.6 | -4.5 | -15.6 | ? | 1.2 | 1.0
Cc1ccccc1Cn1c(C)c(C(=O)NCc2cccc(Cl)c2)sc1=O | -8.2 | 0.3 | 7.4 | i | -4.2 | nt
SMILES | M1 antag | M1 ag | M1 PAM | Myeloid diff 2 | SKN-1 inh | ATG4B inhibitor
Cc1ccc(NC(=O)c2oc3ccccc3c2NC(=O)c2ccc3c(c2)OCO3)cc1 | -5.2 | -1.7 | 0.2 | + | 16.2 | 5.8
Cc1cccc(NC(=O)CCNC(=O)c2ccc(Br)cc2)c1C | -8.1 | 1.1 | 15.2 | i | -18.1 | 1.3
COc1cccc(CN2CCN(C(=O)Nc3ccc([N+](=O)[O-])cc3)CC2)c1 | 30.6* | -3.3 | -10.3 | i | 9.1 | -5.8
O=C1C=C(N2CCCCCC2)C(=O)N1c1ccc(Cl)cc1 | 80.5* | -7.9 | -31.5 | i | 4.1 | 6.1
COc1ccc(N2CCN(C(=O)c3ccc(S(=O)(=O)N4CCOCC4)cc3)CC2)cc1 | -2.4 | -4.5 | 2.6 | + | -1.8 | 12.4
COC(=O)c1ccc(NC(=O)Nc2ccccc2F)cc1 | -1.4 | -0.8 | 4.8 | i | 5.7 | -17.9
COc1ccc(CNC(=O)CN(Cc2ccccc2)S(=O)(=O)c2ccc(Cl)cc2)cc1 | 10.3 | -3.7 | -9.0 | i | -9.9 | 5.0
Cc1cc(C(=O)CCC(=O)Nc2ccc(C(N)=O)cc2)c(C)s1 | -0.5 | -1.6 | -2.8 | i | -2.8 | nt
CN(C)C(CNC(=O)c1ccc(C2SCCS2)cc1)c1ccccc1 (stereo not drawn) | 37.6* | -12.7 | -27.4 | i | 1.3 | 7.0
O=C(Nc1ccc(Cl)c(S(=O)(=O)N2CCOCC2)c1)c1ccc(OCC2CCCO2)cc1 (stereo not drawn) | 36.4* | 0.3 | -29.7 | i | 7.6 | -6.6
CN1CCC=C(C(=O)N2c3ccccc3Sc3ccc(Cl)cc32)C1 | 101.0* | -8.1 | -27.1 | i | -4.0 | 4.5
Cc1cc(-c2nnc(SCC(=O)Nc3ccccc3C(F)(F)F)o2)c(C)n1-c1ccccc1 | -11.9 | 17.0* | -7.9 | i | 17.0 | -12.6
O=C(O)c1ccc(COc2ccc3c4c(c(=O)oc3c2)CCC4)o1 | -15.1 | 0.4 | 7.8 | i | -22.7 | 0.3
COc1ccc(NC(=O)CC(C)NCCCN2CCCC2=O)cc1 (stereo not drawn) | -7.8 | -8.0 | 4.6 | + | 6.9 | -1.2
CC(O)CN(CC(C)O)c1ccc2c(c1)Cc1cc([N+](=O)[O-])ccc1-2 (stereo not drawn) | 70.7* | 133.7* | -29.5 | + | 6.9 | -2.2
O=C(CS(=O)CC(=O)N(CC(=O)NC1CCCC1)C1CCCC1)Nc1ccc(F)cc1 (stereo not drawn) | 12.1 | -4.3 | 27.8* | i | 13.6 | 3.4
